Assay results published in ChEMBL document CHEMBL3988442, “University of Dundee, Small-Polar-MMV Screening Library” (2021).

Tests used:
[1] = target: T1, Aspartate--tRNA(Asp/Asn) ligase (Mycobacterium tuberculosis (strain ATCC 25618 / H37Rv)) (UniProt P9WFW3); test: Assay for Asp RNA synthetase-1 from Mycobacterium tuberculosis; assay type: functional; set-up: scale not given: direction of the effect not stated beside the values; settings: 30 µM; note: in the data most compounds retested in dose-response had high values
T1 sequence (whole entry): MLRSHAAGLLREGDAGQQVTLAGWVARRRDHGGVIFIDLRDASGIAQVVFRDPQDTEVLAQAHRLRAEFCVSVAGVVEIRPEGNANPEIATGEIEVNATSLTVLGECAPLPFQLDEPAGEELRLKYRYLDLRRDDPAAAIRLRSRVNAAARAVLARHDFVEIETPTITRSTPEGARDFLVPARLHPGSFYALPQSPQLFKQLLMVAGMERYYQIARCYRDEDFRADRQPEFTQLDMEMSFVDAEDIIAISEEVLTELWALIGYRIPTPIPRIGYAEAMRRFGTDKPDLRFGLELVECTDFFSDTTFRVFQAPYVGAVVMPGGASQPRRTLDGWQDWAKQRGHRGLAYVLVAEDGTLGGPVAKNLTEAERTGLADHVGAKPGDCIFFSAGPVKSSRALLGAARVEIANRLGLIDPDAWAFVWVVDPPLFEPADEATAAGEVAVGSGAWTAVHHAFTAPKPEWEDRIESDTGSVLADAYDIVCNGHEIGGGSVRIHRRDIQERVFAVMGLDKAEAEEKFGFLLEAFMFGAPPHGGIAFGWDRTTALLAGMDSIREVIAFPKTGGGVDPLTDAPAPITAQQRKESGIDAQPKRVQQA

[2] = target: Shiga toxin 2 (Escherichia coli O157:H7) (UniProt P09385+P09386); test: E. coli 0.157:H7 Shiga Toxin SOP - stx2 screening assay; assay type: functional; set-up: scale not given: direction of the effect not stated beside the values; settings: 30 µM

SMILES | Percent Effect [1] | Percent Effect [2]
Cc1cnn(C2CCCN(C(=O)CCCNc3ncccn3)C2)c1 (centres undefined) | 1.18% | 20.6%
CC(C)N1CC(C(=O)NCCOc2ccc3c(c2)OCO3)CC1=O (centres undefined) | -3.6% | 13.8%
CC(=O)N1CCN(S(=O)(=O)c2ccc(C)c(F)c2)CC1 | -1.95% | -12.2%
O=C(c1ccc(NC2CC2)nc1)N1CCCC(n2cccn2)C1 (centres undefined) | -1.7% | 14.7%
CCOc1cc(/C=C/c2ncc(C(=O)O)s2)cc(Cl)c1OC | -1.24% | -0.531%
Cc1cc(C2CCCN(C(=O)c3cnn(C)c3)C2)ccn1 (centres undefined) | -6.03% | -7.91%
CN(C)c1cc(C(=O)N2CCCC(n3cccn3)C2)ccn1 (centres undefined) | -2.86% | -7.48%
Cn1cc(-c2nnn3c2COC(CNCc2nccs2)C3)cn1 (centres undefined) | -4.41% | -39.2%
CNC(=O)CSc1cnn(CC(=O)Nc2cccc(Cl)c2C)c(=O)c1Cl | -5.35% | -8.91%
O=C(c1ccc(F)cc1)N1C[C@H]2CCC[C@@]2(COCc2ccccn2)C1 | 9.3% | 3.92%
CC(=O)N1CCC(CN2CCN(Cc3nccn3C)C(C)C2)CC1 (centres undefined) | 7.78% | 18.6%
O[C@]1(c2ccccn2)CC[C@@H]2CN(Cc3cccc4ncccc34)C[C@@H]21 | 0.581% | -21.3%
OCCC1CN(C2CCC2)CCN1C1CCCC1 (centres undefined) | -1.5% | 7.89%
Cn1cccc1C(=O)N1CCN(Cc2ccncc2)c2ncccc2C1 | 0.0582% | -10%
CNc1nc(C2CCCN2C(C)=O)nc2c1CCN(CC1CC1)C2 (centres undefined) | 1.43% | -7.13%
CC(O)CN1CCN(C(=O)CN(C)c2ccc(Cl)cn2)CC1 (centres undefined) | 0.546% | -10.6%
CCOc1ncccc1NC(=O)N1CCN(c2cccc(C)c2C)CC1 | 1.92% | 38.1%
N#Cc1cccc(CN2CC[C@@H]3[C@@H]2CC(=O)N3Cc2cccnc2)c1 | 4.04% | -0.447%
Cc1ccc(C2CSCCN2C(=O)C2=CCCC2)o1 (centres undefined) | 6.9% | 5.19%
Cc1noc(C)c1C(=O)NCc1ccc(N2CCOC(C)C2)nc1 (centres undefined) | -1.75% | -60.1%
c1ncn(CC2CCCCN2Cc2noc(C3CC3)n2)n1 (centres undefined) | 3.28% | 26%
COc1ccc(C(=O)N2CC[C@H](CO)[C@H](O)C2)c(C)c1 | -1.53% | 9.86%
CC(=O)N1CCOCC2(CN(Cc3ccc(C)o3)CCO2)C1 (centres undefined) | 1.57% | -4.76%
Cc1cnn(CCNCc2ccccc2C#N)c1 | -1.14% | 12.5%
Cc1csc(N2CCN(CC(=O)Nc3c(C)n[nH]c3C)CC2C)n1 (centres undefined) | 2.07% | 17.4%
O=C(Nc1cnn(CCN2CCOCC2)c1)c1ccccn1 | -1.48% | 19.4%

SMILES | Percent Effect [1] | Percent Effect [2]
COCC(C)NC(=O)c1cc(Br)c2c(c1)OCCO2 (centres undefined) | -9.24% | -10.8%
COc1ccc(C2Nc3cc(Cl)ccc3C3=NCCN32)cc1OC (centres undefined) | -3.07% | -59.6%
Cc1ccc(OC2(C(=O)O)CCN(C(=O)c3ccc(F)cc3)CC2)cn1 | -4.69% | 10.4%
NC(=O)C1CCCN(Cc2c(-c3ccco3)[nH]c3ncccc23)C1 (centres undefined) | 10.6% | 3.34%
COCC(=O)N1CC[C@H]2C[C@H](C)O[C@@H]2C1 | -2.9% | 3.29%
O=C(CCC1CCN(Cc2ncc[nH]2)CC1)Nc1ccccc1Cl | 0.166% | -7.7%
CCOCCCC(=O)NCCC(=O)N1CCN(c2ccccn2)CC1 | 0.809% | -65.6%
Cc1cc(C)n(C2CN(CC(=O)NC3CCOCC3)C2)n1 | -1.88% | -2.98%
CCOc1ccccc1CSc1nnc(CC2CCS(=O)(=O)C2)n1C (centres undefined) | 4.33% | 4.92%
COCc1cc(NCc2cc(F)ccc2F)n2nccc2n1 | 7.1% | -13.4%
Cc1n[nH]c(=O)c2c(NC(=O)CN3CCC(O)CC3)oc(C)c12 | 1.28% | -66.6%
CN1CCOC(CN(C(=O)Cc2ccccc2F)c2nccs2)C1 (centres undefined) | -1.89% | -16%
Fc1cnc(N2CCOC3(CCN(Cc4ccsc4)CC3)C2)nc1 | 14.1% | -18%
Cc1nn(C)c(C)c1C1CCCN1C(=O)c1cnc2n[nH]c(C)c2c1 (centres undefined) | -5.16% | -21.8%
COCCNC(=O)c1sc(Nc2ccc(Cl)cn2)nc1C | -1.92% | -31.4%
CC(C)CS(=O)(=O)CC(=O)N(C)Cc1ccc(OC(F)F)cc1 | -0.457% | 4.95%
Cc1ccc(-n2nnc(C(=O)Nc3cc(C)nn3C)c2C2CC2)cc1 | -2.8% | 34.4%
Cc1nc(CN2CCc3ncnc(C)c3CC2)cs1 | -3.93% | -9.46%
Cc1n[nH]c(C2CN(CC(=O)NCCc3ccsc3)CCO2)n1 (centres undefined) | -3.33% | 7.26%
CC(C)NC(=O)N1CCN(S(=O)(=O)C2CC2)CC2(CC(=O)N(C)C2)C1 (centres undefined) | -1.56% | -20.5%
COc1ccc(CNC(C)c2ccc3[nH]c(=O)[nH]c3c2)cc1 (centres undefined) | 2.66% | -13.7%
O=C(NC1CC1)[C@H]1C[C@@H]2CCN(CCc3ccccc3)C[C@H]2O1 | 3.49% | -10.6%
Cc1cc(C)cc(-c2cccc(CC3(C(=O)O)CCOCC3)c2)c1 | 2.93% | -30%
CN(C)C(=O)[C@@H]1CCO[C@@H]2CCN(CCc3ccccc3)C[C@@H]21 | -3.08% | 1.17%
CCn1cc2c(n1)C(COC)CN(Cc1ccccn1)C2 (centres undefined) | 7.76% | -16.8%
Cc1csc(N2CCN(C(=O)CCc3nccs3)CC2)n1 | 2.49% | 7.79%

SMILES | Percent Effect [1] | Percent Effect [2]
CCC(C)N(C)CCNC(=O)NCc1cccc(-n2cncn2)c1 (centres undefined) | -1.54% | -5.27%
Cc1csc(N2CCCN(C(=O)C3(C#N)CCCCC3)CC2)n1 | -4.79% | 27.1%
COCCO[C@H]1CCN(C(=O)c2ccno2)[C@H]1Cc1cnn(C)c1 | -3.56% | -13.7%
CC(=O)N1CCCC1c1nccc(C)n1 (centres undefined) | 0.191% | 0.898%
Cn1cc(NS(=O)(=O)c2ccc(OC(F)(F)F)cc2)ccc1=O | 51.5% | -3.73%
Cc1occc1C(=O)Nc1ccnc(OC2CCOC2)c1 (centres undefined) | -6.74% | 3.41%
O=C(C1CCOCC1)N1C[C@@H]2C[C@@H](c3nc(C4CC4)cs3)O[C@@H]2C1 | 2.07% | 17.3%
CC(C)(O)C1CCN(C(=O)Nc2nc(-c3ccccc3)ns2)CC1 | 1.51% | -6.7%
O=C(NCCN1CCOCC1)c1ccc(-n2ccc3ccccc32)s1 | 3.45% | -47.9%
CCC1CN(C(=O)NCCOc2ccc3c(c2)OCO3)CCO1 (centres undefined) | -0.509% | -17.6%
c1ccc(-c2cnc(CNC3CCCN(c4cccnn4)C3)o2)cc1 (centres undefined) | -3.48% | 4.96%
O=C(CCNC(=O)c1ccoc1)NCc1ccccc1F | 1.27% | 11.5%
CCN1CCN(C2CCN(Cc3noc(C)n3)CC2)C1=O | -5.45% | -25.5%
CCS(=O)(=O)N1CCC(c2nnc(Cn3cccn3)n2C2CC2)CC1 | -3.09% | -6.14%
CCc1nnsc1C(=O)N1CCCN(Cc2nccn2C)CC1 | 1.58% | 15.5%
Cc1nc(CN2CCN(Cc3ccoc3)Cc3cccnc32)cs1 | 4.04% | -1.98%
CC(=O)NCCNC(=O)c1sc(-c2ccc(Cl)s2)nc1C | 7.28% | 8.5%
O=C(CN1CCC(c2ccnn2CCO)CC1)NCc1cccs1 | -1.91% | -10%
Cn1cccc1C(=O)N1CC[C@H]2C[C@@H](c3ccncn3)O[C@@H]2C1 | -6.89% | 7.29%
Cc1ccc(N2CC3(CCN(C(=O)c4ccoc4)C3)C2)nn1 | -1.37% | -33.4%
CC(=O)N1CCN(c2cc(-c3ccccc3)nc3c(C)c(C)nn23)CC1 | 2.46% | -33.1%
CC(=O)N1CCC(Oc2ccc(C#N)cn2)CC1 | -4.74% | -70.8%
CC(C)C(C(=O)N1CCN(c2ccncc2)CC1)n1cncn1 (centres undefined) | 7.82% | -47.8%
Cc1ccc(F)cc1S(=O)(=O)N(C)CC(N)=O | 2.69% | -5.32%
Cc1ccc(CN2CCn3c(C(=O)N(C)C)cnc3C2)s1 | 5.69% | -13.3%
CN(Cc1cnn(C)c1)C(=O)NCc1nnc2n1CCC2 | -10.2% | 4.62%

SMILES | Percent Effect [1] | Percent Effect [2]
c1cc(C2CCCN2Cc2nnnn2C2CC2)cs1 (centres undefined) | -4.43% | 5.22%
c1cnn(-c2ccc(CN3CCOC(Cn4cncn4)C3)cc2)c1 (centres undefined) | 4.05% | 9.62%
CN(C)C(=O)N1CCN(Cc2ccccc2)[C@@H]2CS(=O)(=O)C[C@@H]21 | 0.569% | -3.78%
Cc1nc(CN2C(=O)CC[C@@H]3[C@H]2CCN3C(=O)NC2CC2)cs1 | -0.474% | -11.4%
Cc1nc(-c2ccco2)ccc1C(=O)N1CCCC1Cn1cccn1 (centres undefined) | 0.0146% | 15.5%
CCn1cnnc1C1CCN(C(=O)c2ccc(Cl)s2)CC1 | -0.371% | -7.76%
CS(=O)(=O)CC(=O)N1C[C@H]2CCC[C@@]2(COCc2ccccn2)C1 | 4.11% | -6.39%
O=C(c1cccc(Cn2ccnc2)c1)N1CCCC(n2ccnc2)C1 (centres undefined) | -0.874% | -7.22%
CCn1cc(N2Cc3nc(N4CCOCC4)ncc3C2=O)cn1 | -3.92% | -20.5%
CC(O)CN1CCC(CNCc2c[nH]nc2C(C)(C)C)CC1 (centres undefined) | 0.384% | 14.9%
Cc1cc(=O)n(CC(=O)Nc2ccc(C(N)=O)cc2)nc1C | -0.0781% | -33%
Cc1cc(NC(=O)c2nc(N3CCCC3)ncc2Cl)nc(C(C)C)n1 | 2.49% | -23.7%
CSc1nccn1-c1cccc(C(=O)NCC2CC2)c1 | 4.07% | 32%
CO[C@H]1CCN(c2ncccn2)[C@H]1Cc1ccccc1 | 1.75% | -19.4%
Cc1cnn(CC2CCCN2Cc2coc(-c3ccccc3)n2)c1 (centres undefined) | -5.72% | -30.1%
CC(C)(C)NC(=O)C1CSCN1S(=O)(=O)c1cccc(F)c1 (centres undefined) | 10.2% | -19.4%
CCOC(C)c1nc(CN2CCNCC2)cs1 (centres undefined) | -2.26% | -12.7%
Cc1ccc(C(=O)NCC2(O)CCOCC2)cc1Br | -1.3% | 8.46%
CCOC(=O)CNC(=O)N1CCN(c2ncccn2)CC1 | 4.73% | -21.7%
O=C(NCC1CCOC1)c1ccc(OCC(F)(F)F)nc1 (centres undefined) | -2.12% | -17.6%
CC(C)OCC(=O)N1CCCN(Cc2ccc(C#N)cc2)CC1 | -0.7% | 27.2%
Cc1ccc2cc(CNCCCO)c(=O)[nH]c2c1 | -1.41% | -9.65%
O=C(NCCN1CCNCC1)c1c(O)c2ccccc2[nH]c1=O | -0.319% | -77.4%
Cc1nc(C)n(CC2CCCN(CC(=O)Nc3nncs3)C2)n1 (centres undefined) | -4.19% | 25.6%
